FMDV inh: antivirals against foot and mouth disease virus. Potency, µM (doses to about 57.9 µM), without a hit: at the top dose activity change, negative = inhibition, actives largely listed as inhibitors. AID 1159524. FMDV antiviral cell-based qHTS. actives 1.2% (n = 410,000); calls by dose curve; tested in HEK293T cells; also: read-out not given here; potency is read from the fitted curve at half-maximal effect; nearly all actives have a fitted effect of over 45% in size
HCV inhibitor: blocks hepatitis C virus. actives 3.4% (n = 340,000). Potency, µM (titrated, usually from 41.8 µM), without a hit: at the top dose activity change, negative = inhibition, hits mostly inhibitors. Huh7.5.1 HCVcc-Cre infection, luciferase reporter, 44 h. AID 651820; active = well fitted inhibition curve with a large enough effect; inconclusive = small, poorly fitted or top-dose-only effect, or another doubt; inactive = no such curve, though single readings can be large or run the other way; also: potency is read from the fitted curve at half-maximal effect
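Cells seeded at 1,000/well and cultured 4 h, then compounds added followed by HCVcc-Cre virus (~0.5 moi). After 44 h further culture, luciferase substrate was added, plates held 15 min at room temperature, and luminescence read for 15 sec.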
Vaccinia mCherry: inhibitors of vaccinia virus infection (mCherry reporter signal). Potency, µM (highest dose often 36.5 µM), for the others: at the highest dose activity change, negative = inhibition, usual class: inhibitors. AID 720579. Vaccinia virus mCherry reporter infection, fluorescence. actives 0.63% (n = 310,000); calls by dose curve; tested in A549 cells; also: potency is read from the fitted curve at half-maximal effect; nearly all actives have a fitted effect of over 35% in size
Vaccinia Venus: inhibitors of vaccinia virus (Venus reporter). Vaccinia virus Venus reporter expression, fluorescence. Potency, µM (titrated, usually from 36.5 µM), inactives show top-dose activity change, negative = inhibition, actives largely listed as inhibitors. actives 0.46% (n = 330,000); calls by dose curve; tested in A549 cells; also: potency is read from the fitted curve at half-maximal effect; nearly all actives have a fitted effect of over 30% in size
HCMV antiviral: inhibitors of human cytomegalovirus. HFF cells, HCMV-luciferase reporter, 72 h; stronger effect = lower value. AID 1259415. actives 4.5% (n = 410,000). activity change, negative = inhibition, % at 57.5 µM; in the data active = activity change below about -60%; inconclusive = no clear call, values can overlap the other calls; inactive = above about -39%
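Human foreskin fibroblasts infected with luciferase-reporter HCMV at MOI 1 PFU/cell, compounds at two doses. Luciferase measured 72 h post infection; normalized to buffer-only basal and Salinomycin (10uM) controls.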
Active calls of the source: *; i = inactive; ? = inconclusive; · = no result given; [ ] = dose if it differs, or a comment. A selection: hits, their analogues and other compounds. The true share with any hit is near 7.3%. % is scaled to controls: 0 for no effect and ±100 for the full control effect.

SMILES	FMDV inh	HCV inhibitor	Vaccinia mCherry	Vaccinia Venus	HCMV antiviral
O=C(Nc1ccc(Cl)cc1Cl)c1cc(S(=O)(=O)N2CCC3(CC2)OCCO3)ccc1F	-13.6%	·	-4.9%	-12.1%	4.3
Cc1[nH]n(-c2ccccc2)c(=O)c1/C=N/NC(=O)c1cccc(F)c1	-6.1%	11.2µM*	·	·	-98.1*
O=c1c2ccccc2nc(SCc2nnc(-c3ccccc3Br)o2)n1Cc1ccco1	·	12.6µM*	-13.9%	-15.2%	-37.1
Cc1cccn2c(=O)c3cc(C#N)c(=O)n(-c4nnc(SCc5ccccc5F)s4)c3nc12	-8.2%	·	-7.7%	1.5%	-12.8
Nc1ccc(Sc2nnnn2-c2ccccc2)c(Cl)c1	4.1%	-3.1%	i	-5.5%	?
Cn1nc(-c2ccccc2F)c2cc(C(=O)N3CCN(c4ccccc4F)CC3)sc21	-6.7%	·	-12.9%	2.6%	-27.5
Cc1ccc(NC(=O)c2cc3c([nH]c2=O)CC(C)(C)CC3=O)cc1	·	·	-14.9%	-16.1%	·
COc1ccc(OC)c(NC(=O)CCn2c(=S)[nH]c3ccccc3c2=O)c1	2.3%	-0.5%	-0.5%	-14.5%	?
COC(=O)C1=COC(O[C@H]2OC(CO)[C@H](O)C(O)C2O)[C@H]2C1C(=O)C[C@@H]2C (stereo partly specified)	-11.0%	·	·	·	·
CCOC(=O)C1C(=O)C=C(c2ccc(C)cc2)CC1c1ccc([N+](=O)[O-])cc1 (stereo unspecified)	-23.3%	?	-15.9%	-20.5%	-70.7*
COc1ccccc1CNC(=O)C1CCN(C2=NS(=O)(=O)C(c3ccc(C)c(C)c3)=C2C)CC1	?	·	-17.4%	-16.3%	-63.7*
CCCCN1CC(COCc2ccccc2)Oc2cccc(NCc3cc(OC)c(OC)c(OC)c3)c2S1(=O)=O (stereo unspecified)	·	·	·	·	-15.1
CC(C)Oc1ccccc1-c1nc(SCC(=O)c2ccc(F)cc2)n[nH]1	-15.3%	·	-13.4%	-13.8%	2.1
CCOC(=O)CNC(=S)N(Cc1ccc(C)cc1)Cc1ccc(C)o1	-8.1%	11.9%	-16.1%	-10.4%	-81.6*
Cc1cnc(SCc2ccccn2)nc1C1CCCN(C(=O)c2cc3ccccc3oc2=O)C1 (stereo unspecified)	-27.9%	·	-10.2%	-12.9%	·
O=C1CCC[C@H]2[C@@H](Cc3ccccc3)[C@@H](NS(=O)(=O)c3ccccc3)CC[C@]23CCCN13	·	·	·	·	-20.9
Cc1cccc(C(=O)NC(=S)Nc2ccccc2C(=O)O)c1	-8.8%	15.3%	-13.7%	-4.3%	31.1
CCC1(C)Cc2nc3[nH]c(=S)n(-c4ccccc4)c(=O)c3cc2CO1 (stereo unspecified)	-29.2%	-6.1%	-10.5%	4.6%	-63.0*
O=C1CC(C(=O)Nc2ccc(F)cc2)n2cnnc2N1 (stereo unspecified)	-7.5%	?	2.9%	-10.7%	-71.2*
CCCN(CC(=O)Nc1ccccc1C)C(=O)c1cccc(S(=O)(=O)N2CCc3ccccc3C2)c1	-6.6%	22.4µM*	-2.7%	-26.9%	-13.2
Cc1ccccc1NC1=C(Cl)C(=O)OC1NC(=O)c1ccccc1 (stereo unspecified)	·	-1.1%	i	-4.0%	-82.3*
COc1cc(CNCc2ccco2)ccc1OCc1ccccc1	·	11.2µM*	-0.3%	-7.4%	-34.6
O=C(NCc1ccccc1Cl)c1nnc(CS(=O)(=O)c2ccccc2)o1	-15.3%	1.2%	i	-11.6%	-99.4*
CCCc1cc(=O)oc2c(CN3CCN(C)CC3)c(O)c(Cl)cc12	-4.9%	-2.4%	·	·	14.0
CCCCn1c(CN(Cc2ccccc2)Cc2ccccc2)nc2c1c(=O)n(C)c(=O)n2C	?	10.9%	-8.0%[1.46 µM]	-6.9%	4.8
SMILES	FMDV inh	HCV inhibitor	Vaccinia mCherry	Vaccinia Venus	HCMV antiviral
O=C(c1ccc(Cn2c(=O)[nH]c3ccccc3c2=O)cc1)N1CCN(c2ccccn2)CC1	0.0%	-16.3%	-13.9%	-20.1%	9.9
CCOC(=O)C1CCN(C(=O)c2c(C)oc3c2C(=O)c2ccccc2C3=O)CC1	28.2µM*	-13.2%	14.1µM*	14.1µM*	-2.1
Cc1c(C(=O)N2CCCC2)oc2c1-c1nn(CC(=O)NC(C)c3ccccc3)cc1CC2 (stereo unspecified)	?	·	-26.2%	-29.4%	-26.7
CC(C)Cn1c(N)c(C(=O)COC(=O)c2ccncc2)c(=O)n(C)c1=O	-3.1%	4.6%	·	-10.3%	20.8
Cc1ccc(S(=O)(=O)N(c2cccc(C(F)(F)F)c2)C2C=CS(=O)(=O)C2)cc1 (stereo unspecified)	·	10µM*	-18.0%	-7.6%	-36.8
CCOc1ccc(/C=C/c2nc(C#N)c(N3CCC(C)CC3)o2)cc1	?	·	?	-25.3%	-15.7
NC(=S)Cc1nc(-c2ccc(Cl)cc2)cs1	-15.1%	11.2µM*	·	·	?
O=C(NC1CC1)C1=C[C@H](C2CCCCC2)C[C@H](OCCCCO)O1	3.7%	12.2%	i	-15.4%	-63.9*
COCc1ccc(CN2Cc3ccccc3OC(c3ccccc3F)C2)o1 (stereo unspecified)	1.8%	·	i	-28.3%	·
COc1cccc(NC(=O)N2CCc3ccccc3C2)c1	11.2%	9.7%	-13.7%	-20.2%	160.4
Cc1ccc(C2CC(=O)c3cnc(N4CCN(c5ccccc5)CC4)nc3C2)cc1 (stereo unspecified)	-2.7%	-5.0%	·	·	22.7
CC1/C=C/C=C/C=C/C=C/C=C/C=C/C=C/C(OC2OC(C)C(O)C(N)C2O)CC2O[C@@](O)(CC(O)CC(O)C(O)CCC(O)CC(O)CC(=O)OC(C)[C@H](C)C1O)CC(O)C2C(=O)O (stereo partly specified)	3.4%	·	-11.4%	17.6%	·
O=C(NCc1cccnc1)NC1(C(F)(F)F)Oc2ccc(Cl)cc2O1 (stereo unspecified)	?	10µM*	?	?	·
CC#CCN1c2ccccc2[C@]23C[C@@H](C(=O)OC)N(C(=O)C4CCC4)C2=NC(C(=O)OC)=C(C(=O)OC)[C@H]13	-25.6%	1.8%[8.37 µM]	-23.8%	-5.9%	-74.8*
CSc1nc2nc3c(cc2c(=O)n1-c1ccccc1C)CCCC3	?	?	10.2%	-17.7%	-91.2*
Cc1sc(NC(=O)c2ccco2)c(C(c2cccnc2)N2CCN(C)CC2)c1C (stereo unspecified)	12.5%	?	-31.6%	-24.7%	-7.9
Oc1ccccc1N1CCN(c2nc(-c3cccs3)nc3ccccc23)CC1	-24.2%	11.2µM*	·	·	?
CCC(C)CCN1C(N(C)C)=NC[C@@H]1Cc1ccccc1 (stereo partly specified)	-20.5%	-35.1%	-8.5%	-23.1%	-66.7*
CCN(CC)S(=O)(=O)c1ccc2c(c1)nc(CCC(=O)Nc1ccccc1Cc1ccccc1)n2CC	-18.2%	10µM*	-3.6%	-19.2%	?
CC(=O)NC1=C(N(C)C2CCS(=O)(=O)C2)C(=O)c2ccccc2C1=O (stereo unspecified)	12.6µM*	-58.0%	-10.5%	-1.2%	-32.8
CCCC(=O)Nc1nc(-c2ccc(Cl)s2)cs1	9.3%	?	·	·	104.5
O=c1c(-c2ccc(F)cc2)nc2cnc(N3CCNCC3)nc2n1Cc1ccc(F)cc1	-13.0%	·	·	·	·
CCCc1cc(=O)oc2cc(OCC(=O)NC3CCN(Cc4ccccc4)CC3)ccc12	-9.3%	?	·	·	-23.7
COc1ccccc1NS(=O)(=O)c1cc(NC(=O)c2ccc(Cl)nc2)ccc1Cl	10µM*	7.08µM*	-13.9%	?	-98.1*
CCCOc1ccccc1-n1sc2c(c1=S)-c1cc(OC)cc3c1N(C(=O)C3=O)C2(C)C	?	12.6µM*	i	-2.4%	-7.3
Nc1cc(N)[nH]c(=S)n1	·	·	29.4%	-12.5%	·

Assay outcomes: PubChem, National Center for Advancing Translational Sciences (NCATS)
